Screening results from PubChem BioAssay.
Most compounds without a hit are left out; they make up all but 3% or so of the library.
esBAF inh = inhibitors of esBAF chromatin remodeling in mouse ES cells. Bmi1-luciferase knock-in reporter, 24 h; 100% = twice the neutral-well signal. reporter increase, % at 12.5 µM. 350,000 tested, 2% active; in the data active means activation above about 40%;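 further: 0% = median of the plate's neutral control wells and 100% = double that signal; a rise in the Bmi1 reporter signal indicates esBAF inhibition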
Wnt bcat act = activates Wnt/beta-catenin signaling in a reporter cell assay; activator, plate reader; activation, % at 9.35 µM; 300,000 tested, 1.2% active; in the data active means activation above about 30%, passing the limit was not always enough;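 further: 0% = neutral control wells and 100% = positive control wells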
Statin myotox sup = protects C2C12 myotubes from simvastatin toxicity | ATP luminescence, 48 h; scaled: DMSO 0, geranylgeraniol control 100 | rescue of ATP level, % at 7.49 µM | 330,000 tested, 0.78% active;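 active means mean ATP rescue above about 67%, or every replicate alone reaching that limit, limit read from the data, passing the limit was not always enough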;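 further: myotubes were challenged with 10 µM simvastatin during compound exposure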
MITF TRPM1 HTS = increases MITF-driven TRPM1 promoter luciferase signal. activation, % at 12.5 µM. 300,000 tested, 0.75% active. SK-MEL-5 TRPM1-promoter luciferase, 24 h; % of positive control, neutral wells = 0;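 active means mean activation of at least 80% with every replicate also reaching 80%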;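 further: 0% = neutral control wells and 100% = parthenolide positive control wells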
Starred values were filed as active, the others as inactive; . = no result given.

SMILES	esBAF inh	Wnt bcat act	Statin myotox sup	MITF TRPM1 HTS
COc1ccc(NC(=O)Nc2ccc3c(c2)CC(=O)N([C@@H](C)CO)C[C@@H](C)[C@@H](CN(C)S(=O)(=O)c2cccs2)O3)cc1	6	.	6	.
C[C@H](CO)N1C[C@H](C)[C@H](CN(C)CC2CC2)Oc2c(NC(=O)Nc3ccccc3)cccc2C1=O	0	.	-3	.
CSc1ncc(C(=O)Nc2ccc(C(C)=O)cc2)c(C)n1	52*	7	2	57
c1ccc(SCc2nc(-c3cccnc3)no2)cc1	13	.	2	109*
Cc1ccc(NC(=O)CCc2c(C)nn(-c3ccc(N4CCOCC4)nn3)c2C)cc1	28	2	1	18
CCN(CC)S(=O)(=O)c1ccc(C(=O)Nc2ccc(C(F)(F)F)n(C)c2=O)cc1	-9	-1	-9	-2
COc1ccccc1Cc1c(-c2ccccc2)nc2ccc(Br)cn12	52*	1	-2	.
O=C(c1ccc(Cl)cc1)c1coc2ccc(O)cc12	9	.	5	87*
COC(=O)C1C(=O)c2c([nH]c(C(=O)OC3CCCC3C)c2C)CC1C (stereo unspecified)	74*	26	21	99*
COc1cccc2sc(Nc3nnc(-c4ccc(F)cc4)o3)nc12	23	-7	6	-14
COc1ccc(NC(=O)Nc2cccc3c2O[C@@H](CN(C)S(=O)(=O)c2ccc(OC)cc2)[C@H](C)CN([C@@H](C)CO)C3=O)cc1	5	.	34	.
Cc1cc(NC(=O)COc2cccc(Oc3ccccc3)c2)no1	-16	.	3	-25
CCc1nnc(NC(=O)CSc2nnc(-c3ccc(NS(=O)(=O)c4ccccc4)cc3)o2)s1	-9	-1	108*	0
COc1ccc(-c2c(C#Cc3ccsc3)c3ccccc3n2C)cc1	45*	12	-7	4
O=C1/C(=C/c2ccco2)CCC1C1CCCC1 (stereo unspecified)	17	38*	12	20
C[C@H]1CN([C@@H](C)CO)C(=O)Cc2cc(NS(C)(=O)=O)ccc2O[C@H]1CN(C)S(=O)(=O)c1ccc(F)cc1	-1	.	-11	.
CC(=O)Oc1cc(O)c2c(=O)c(OC(C)=O)c(-c3ccc(OC(C)=O)c(OC(C)=O)c3)oc2c1	43*	.	-6	16
O=C(c1ccc2ncsc2c1)N1CCN(c2cccc(C(F)(F)F)c2)CC1	46*	1	-62	1
CC(C)(C)S(=O)(=O)c1cnc2c(-c3ccc(Cl)cc3)cnn2c1N	31	2	-10	8
O=C(NC1CCCCCCC1)c1cccc(Cl)c1	60*	20	-4	64
CCOc1ccc(N(Cc2ccc(OC)c(OC)c2)C(=O)c2ccco2)cc1	.	-2	.	.
Cc1ccc(-c2cc(C(=O)Nc3cccnc3)[nH]n2)c(O)c1C	.	44*	.	114*
O=C(Nc1ccc(Oc2cccnc2)cc1)c1ccccc1Cl	.	2	.	18
C/C(=N\Nc1nc2c(s1)CCCC2)c1ccccc1	47*	6	5	76
Cc1cccc(N/C=C/c2onc(C)c2[N+](=O)[O-])c1	.	.	.	71
SMILES	esBAF inh	Wnt bcat act	Statin myotox sup	MITF TRPM1 HTS
O=c1oc2ccc3ccccc3c2cc1-c1nc2ccccc2o1	-3	.	12	8
CN1C(=O)c2cc(NC(=O)c3ccccc3F)ccc2OC[C@H]2O[C@@H](CC(=O)NCc3ccc4c(c3)OCO4)CC[C@H]21	-2	.	5	.
O=C1c2cccc3c([N+](=O)[O-])ccc(c23)C(=O)N1c1ccc(Cl)cn1	-2	.	129*	-32
CCOC(=O)c1ccc(CNC(=O)c2cc(COc3ccccc3SC)on2)o1	54*	30	15	103*
CCn1c(NCc2cccs2)nc2ccccc21	7	-1	2	-1
COc1ccc(S(=O)(=O)N(C)C[C@@H]2Oc3c(NC(=O)C4CCOCC4)cccc3C(=O)N([C@@H](C)CO)C[C@H]2C)cc1	-2	.	-67	.
Nc1c(C(=O)Nc2ccc3c(c2)OCCO3)nnn1Cc1ccc(Cl)cc1	114*	44*	20	130*
O=C(Nc1ccc(F)cc1)N1CCc2ccccc2C1	.	57*	.	42
Cc1cccc(NC(=S)Nc2ccccn2)c1	.	60*	.	26
C[C@@H]1CN([C@H](C)CO)C(=O)c2cc(C#CC3CCCCC3)cnc2O[C@H]1CN(C)Cc1cncnc1	5	.	13	.
Cc1nc(C)c(-c2csc(Nc3ccc(F)cc3)n2)s1	.	34*	.	36
CC1(Cc2ccc(Cl)c(Cl)c2)C(=O)Nc2ccc(S(=O)(=O)NC3CCCCC3)cc21 (stereo unspecified)	9	-1	31	.
CC(NC(=O)/C=C/c1ccc(Br)cc1)c1ccc(Cl)cc1 (stereo unspecified)	-9	-10	18	3
Cc1ccccc1CN(C)C[C@H]1OCc2cnnn2CCCC(=O)N([C@H](C)CO)C[C@@H]1C	-3	.	7	.
CCOC(=O)c1c(C)oc2c1c(C(c1ccccc1)N1CCOCC1)c(O)c1ccccc12 (stereo unspecified)	47*	40*	-1	68
C=CCn1c(=O)c2c(nc3n2CC(C)CN3c2cccc(OC)c2)n(C)c1=O (stereo unspecified)	-7	0	120*	-17
CC(=O)N(C)C[C@H]1Oc2cc(-c3cccc(C#N)c3)ccc2S(=O)(=O)N([C@@H](C)CO)C[C@@H]1C	-4	.	1	.
COc1ccccc1OCC(=O)Nc1nnc(C2CCCC2)s1	4	4	4	12
CC(=O)c1cccc(NC(=S)NC(=O)c2cccc(C)c2)c1	.	29	.	109*
Nc1ccccc1C(=O)NNC1=C(C(=O)C(F)(F)F)CCC1	.	68*	.	.
O=C(COc1cccc2cccnc12)NNC(=O)Nc1ccccc1	.	-2	.	5
COc1cccc(/C=C/C(=C2\C(=O)N(c3ccccc3)N=C2C)c2ccc(Br)cc2)c1OC	-8	33*	-1	.
